About 900 (1.7%) of roughly 53,000 compounds showed an effect of 50% or more. Only a selection was taken, and strong results are over-represented in it overall.
Test system: Mycobacterium tuberculosis
Experiment: Cornell - Phenotypic assay to identify agents that inhibit growth of Mycobacterium tuberculosis
Format: functional
Design: scale not given: direction of the effect not stated beside the values
Conditions: 10 mM as filed; unlikely as a test dose

SMILES	Percent Effect [%]
Cc1cc(C)nc(N2CCc3ccc(OC(F)F)cc3C2)n1	108.4
CN(Cc1ccco1)C(=O)Nc1cc(C(F)(F)F)c[nH]c1=O	-17.34
COc1cccc(OC2CN(C(=O)c3ccnc(OC)c3)C2)c1	17.3
O=C(Nc1ccnc(OC2CCOC2)c1)c1ccc(F)cc1Cl (stereo unspecified)	1.296
Cc1cc(NC(=O)CN2CCN(c3nccs3)C(C)C2)on1 (stereo unspecified)	22.95
C=Cn1ncc(CN2CCc3nc(-c4ccncc4)nc(O)c3C2)c1C	24.59
CC[C@H](C)Nc1nccc(-c2cnc3sccn3c2=O)n1	-1.989
COc1ccc2c3c1CN(C(C)=O)CC3=CC(C)(C)CO2	9.21
CO[C@@H]1CCN(Cc2nccs2)C[C@@H]1Cc1cccc(C)c1.O=C(O)C(F)(F)F	58.64
Cc1ccc(-c2nc(CN3CC(n4nc(C)cc4C)C3)no2)cc1	102.5
COCCN1CCO[C@H]2CN(Cc3cc[nH]n3)C[C@H]21.O=C(O)C(F)(F)F.O=C(O)C(F)(F)F	-6.862
CCNC(=O)CS(=O)(=O)NC1CCC(C)CC1 (stereo unspecified)	-36.82
O=C(c1ccnnc1)N1CC[C@@H](O)[C@@H]1Cc1ccccc1	-23.76
O=C(c1cc(C2CC2)on1)N1C[C@H]2CC[C@](O)(c3ccc(F)cc3)[C@H]2C1	6.085
Cc1csc(CN(C)c2cc(C)nc3c(C)c(C)nn23)n1	39.72
Cc1nc2ccc(C(=O)N3C[C@@H](O)[C@H](N4CCCC4)C3)cc2[nH]1	1.956
Cc1cc(O)cc(=O)n1CCCC(=O)Nc1n[nH]c2ccccc12	81.79
CC(=O)N1CCC1c1nc(-c2ccc(C)s2)no1 (stereo unspecified)	7.935
CCN(CC)CCn1c(=O)oc2ccccc21.Cl	61.39
COc1ccc(Cl)cc1S(=O)(=O)N(C)CC(N)=O	28.08
c1ccc(Cc2nc(CNCCn3cccn3)cs2)cc1	73.18
Cc1nsc(NCCNS(=O)(=O)c2ccccc2)n1	22.52

SMILES	Percent Effect [%]
CCCc1cncnc1N1CCC2(CCC(=O)N(CCOC)C2)CC1	-26.49
CC(NC(=O)NCc1ccccc1F)(C(=O)O)c1ccco1 (stereo unspecified)	-0.26
Cn1ccc2c(NC(=O)Cn3ncc4c(c3=O)CCCCC4)cccc21	7.683
Cc1cnc(NC(=O)c2csc(NCC(C)C)n2)s1	60.38
CS(=O)(=O)N[C@@H]1CN(C(=O)c2cnccn2)[C@@H]2CCCO[C@@H]21	-34.02
CCn1ccc(-c2cc(C(=O)O)n3ncc(Br)c3n2)n1	19.03
O=C(c1cc(COc2ccc3c(c2)OCO3)[nH]n1)N1CCCO1	80.32
Cl.Nc1cccnc1N1CCCCCC1	72.92
Cc1nc(C)n(CC2CN(Cc3cc(C#N)ccc3F)CCO2)n1 (stereo unspecified)	13.34
Cc1nn(CC(=O)N2CCN(c3ccncc3)CC2)c(C)c1Cl	1.786
CN(C)c1ncc(NC(=O)N2CCC(CN3CCCC3)C2)cn1 (stereo unspecified)	-23.44
Cc1cc2nccc(C3CCN(C(=O)c4ccccc4F)CC3)n2n1	6.226
Cc1ncsc1CN1C[C@@H]2COC[C@]2(C(=O)NCc2ccccn2)C1.O=C(O)C(F)(F)F.O=C(O)C(F)(F)F	34.64
COc1ccc(CN2CCC3(CC(C(=O)NCC(C)C)=NO3)C2)cc1 (stereo unspecified)	19.34
CS(=O)(=O)c1ccc(NCC2CCCO2)c(S(C)(=O)=O)c1 (stereo unspecified)	-21.42
CCNc1nnc(CCn2nc(C)c(Br)c2C)s1	29.93
CCOCC(=O)Nc1ccc(N2CCSCC2)cc1C	35.44
Cc1nc(Nc2nncs2)cc(C2CCCN2C)n1 (stereo unspecified)	-51.01
COc1cccc(OC2CN(C(=O)c3c(C)noc3C)C2)c1	10.7
Cc1nn(C)c2nc(NC3CCNCC3)sc12	23.18
CCCc1nnnn1CC(=O)NCc1cccc(C)c1	14.77
Cc1nc(C)c(C(=O)N2CCc3ccc(F)cc3C2C)o1 (stereo unspecified)	37.91

SMILES	Percent Effect [%]
CC(C)Nc1nc(C(=O)Nc2ccccn2)cs1	27.58
COc1ccccc1Nc1nc2c(C)nn(C)c2c(=O)n1C	-35.16
CN1CCCC1CCNC(=O)c1ccccc1-n1cc(CN)cn1 (stereo unspecified)	7.916
O=C(c1cc(C2CC2)[nH]n1)N1CCN(Cc2ccccc2)CC1	7.865
Cc1cc(CN(C)C(=O)CN2CCCCCC2=O)no1	6.807
CN1C(=O)COc2cc(NC(=O)CCc3nc4cccnc4[nH]3)ccc21	11.88
CCCS(=O)(=O)N1CCN(c2ccnc(N3CCCCC3)n2)CC1	50.94
Cc1cc(C(F)F)nn1C(C)C(=O)NCc1nccn1C (stereo unspecified)	-1.635
Cn1cc(CN2CCOC3(CCCN(c4cccc(F)c4)C3)C2)cn1.O=C(O)C(F)(F)F.O=C(O)C(F)(F)F (stereo unspecified)	-3.324
Cc1ccc(CN2CC[C@H]3C[C@H](c4nc(C5CC5)cs4)O[C@@H]3C2)o1	67.24
O=C(O)C(F)(F)F.c1coc(CN2CCCn3c(nnc3Cn3cccc3)C2)c1	21.05
O=C(O)C(F)(F)F.O=C([C@H]1C[C@H]2OCC[C@H]2N(Cc2ccccn2)C1)N1CCCCO1	-19.88
O=C(NC1CC1)C1(Cc2ccccc2-c2ccncc2)CCOCC1	-4.384
Cc1nc(CN2C(=O)CC[C@@H]3[C@H]2CCN3C2CCOC2)cs1.O=C(O)C(F)(F)F (stereo partly specified)	9.813
COc1cc(Oc2ccc(C(N)=O)cn2)ccc1CN1CCCC1	6.938
COc1cc(C2Nc3cc(Cl)ccc3C3=NCCN32)ccc1O (stereo unspecified)	80.22
Cc1cnc2n(c1=O)C(CC(=O)NCc1ccco1)CS2 (stereo unspecified)	22.84
O=C(CSC1CCc2ccccc2NC1=O)NC1CC1 (stereo unspecified)	-0.1015
COCCC1(CNC(=O)Nc2ccc(-n3cccn3)cc2)CCC1	21.41
COc1cc(C2Nc3cc(Cl)ccc3C3=NCCN32)cc(OC)c1OC (stereo unspecified)	-27.36
O=C(Cc1cccc(O)c1)N1CCCC(O)(CN2CCCC2)CC1 (stereo unspecified)	-1.621
CNC(=O)c1cccc(CC2COCCN(Cc3ccsc3)C2)n1 (stereo unspecified)	-5.574

SMILES	Percent Effect [%]
CCCNC(=O)C(C)n1nc(-c2ccc(C)o2)cc(N)c1=O (stereo unspecified)	66.1
Cc1cnc(NC(=O)c2csc(NC3CCCC3)n2)s1	99.29
CCc1nnc(CN(C)c2nccc(CCC(F)(F)F)n2)o1	6.8
Cc1ccc(N(C)[C@@H]2CC[C@@H]3CN(C(=O)C4CCOCC4)C[C@@H]32)nn1	-1.727
COCC(=O)N1CCN(C)CC(Cc2cc(N(C)C)ncn2)C1 (stereo unspecified)	14.46
O=C(CN(CC(O)c1ccc(F)cc1)C1CC1)NC1CCOCC1 (stereo unspecified)	2.353
O=C(NCCc1c[nH]c2ccccc12)C1(n2cnnn2)CCCCC1	25.7
COCC1CCN(C(=O)c2cn(Cc3cccc(C(F)(F)F)c3)nn2)C1 (stereo unspecified)	30.37
CCCc1nnc2sc(CC3CN(Cc4ccccc4)CCO3)nn12 (stereo unspecified)	22.38
Cc1cnc(C(=O)N2CCCC3(CCN(c4cnn(C)c4)C3=O)C2)cn1 (stereo unspecified)	-8.899
O=C1C(CS(=O)(=O)Nc2ccc(Cl)cc2)=NC(=O)n2cccc21	11.65
Cc1nc(C)c(CCN2CCC(Oc3ccccc3F)CC2)s1	50.26
CNc1ccc(C2CN(c3cc(C)nc(N)n3)CCO2)nc1 (stereo unspecified)	24.16
Cn1cccc1C(=O)N1CCC2(CC1)COC(COc1ccccn1)C2.O=C(O)C(F)(F)F (stereo unspecified)	9.973
O=C(CN1CCC2(CC1)NC(=O)c1cc(Br)ccc1N2)NC1CC1	-67.58
c1cnc(N2CCC(c3csc(Nc4cnccn4)n3)CC2)nc1	78.58
CCc1nc2ccccc2c(=O)n1CC1(O)CCN(C(=O)COC)CC1.Cl	10.94
CC(C)n1ccc(-c2cc(C(=O)N3CCCC3)c3ccccn23)n1	40.75
Cc1nn(CC(C)C)c(N(C)C)c1CNCCCNS(C)(=O)=O	49.77
CO[C@@H]1CCN(c2nnc(C)s2)C[C@@H]1Cc1cccc(C)c1.O=C(O)C(F)(F)F	41.6
CS(=O)(=O)N1CC[C@]2(O)CCN(CCCC(=O)c3ccccc3)C[C@@H]2C1	2.425
Cc1c(C(=O)N2CCN(C)CC2)n(C)c2ccc(Cl)cc12	29.74

SMILES	Percent Effect [%]
Cc1cc(C)nc(C2CCN(C(=O)c3cncnc3C)C2)n1 (stereo unspecified)	-38.99
CC(C)c1cc(NC(=O)c2ccc(NC3CC3)nc2)[nH]n1	-6.556
O=C(CN1CCCC1Cn1cncn1)Nc1nccs1 (stereo unspecified)	20.94
CN[C@@H]1CCC[C@@H](Oc2ccccc2Oc2ccc(C)cc2)[C@@H]1O	74.11
Cc1ncsc1C(=O)Nc1ccccn1	6.488
CN(CCCOc1ccccc1)Cc1nc2c(cnn2C)c(=O)[nH]1	27.35
FC(F)c1nnc2ccc(N3CCC4(CCCCC4)C3)nn12	52.01
Cc1oc(C)c(C(=O)NS(=O)(=O)c2ccc3c(c2)OCCO3)c1Br	6.395
Cc1[nH]/c(=N\C(=O)c2csc(NCC(C)C)n2)sc1C	105.2
Cc1ccc(CC(=O)NC(C)C(=O)N2CCS(=O)(=O)CC2)s1 (stereo unspecified)	63.58
Cc1cc(C)c(CNC(=O)NCC(O)c2ccccc2F)c(=O)[nH]1 (stereo unspecified)	-14.22
O=C(c1ccco1)N1CCO[C@@H]2CN(c3ccccc3)CC[C@@H]2C1	17.14
COCCCNCc1cc(O)c2cc(C)cc(C)c2n1	3.207
COCC1N(C(=O)Nc2ccccc2)[C@H]2CC[C@]1(O)CC2 (stereo partly specified)	-35.59
CN(C)Cc1cc(C2CCCCN2S(=O)(=O)c2cccc(Cl)c2)nn1C.Cl (stereo unspecified)	9.135
COCc1nnc(C(=O)N2CCC(N3CCCCC3)CC2)o1	-29.51
Cc1cc(C)c2[nH]c(=O)c(CN3CCCC(O)(CO)C3)cc2c1 (stereo unspecified)	23.96
CCN(CC)C(=O)CN1CCC2(C=Cc3cc(Cl)c(C)cc3O2)CC1	52.2

— ChEMBL document CHEMBL3988442, “University of Dundee, Small-Polar-MMV Screening Library” (2021)
